Screening results as filed in PubChem BioAssay.
The sample as a whole holds a higher share of hits than the screen did.
Tg IFNy HTS: T. gondii growth inhibition with IFN-gamma, primary screen, cell-based. activity change, negative = inhibition, % (no concentration beside the values). AID 1259416, 2018. 3.8% of 69,000 active. Toxoplasma gondii growth in IFN-gamma-treated host cells; stronger effect = lower value; in the data active means activity change below about -70%, passing the limit was not always enough;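 further: host cells are HeLa cells infected with Toxoplasma gondii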
Each line names hits and unclear results; the compound was inactive in the other large screens.

CNC(=O)c1cnn2c(C(F)(F)F)cc(C(F)(F)F)nc12	none
CC(C)C(=O)c1cc2c(s1)CCN2c1ncccn1	none
Cc1nccn1-c1ccccc1CNC(=O)C1=NNC(=O)CC1	none
Cc1cccc(-c2ccc([C@H]3[C@@H](CO)N4CCCCN(S(=O)(=O)c5ccccc5F)C[C@H]34)cc2)c1	Tg IFNy HTS -80
Cc1ccccc1-c1nc(CN(C)S(=O)(=O)c2ccccc2)c(C)o1	none
c1coc(CN2CCC3OCCCC3(COCc3ccncc3)C2)c1 (centres undefined)	none
Cc1ccccc1CSCC(=O)Nc1c[nH]c(=O)[nH]c1=O	none
Cc1c(Cl)cccc1NC(=O)c1c(O)c2ccccc2[nH]c1=O	none
CCN1CCC2(CC1)OC(=O)C(C)=C2C(=O)N1CCC(N2CCCCC2)CC1	none
O=C(NCCc1csc(-c2ccc(F)cc2)n1)c1cccc(F)c1	Tg IFNy HTS -90
COc1ccc(C)cc1NC(=O)C(=O)NCCc1csc(-c2ccc(F)cc2)n1	none
NCC1CC(=O)N(Cc2ccccc2)C1 (centres undefined)	none
CC(C)c1ccc(C(=O)Nc2ccccc2)cc1	none
CS(=O)(=O)N1CCc2sc(C(=O)NCc3ccccc3)cc21	none
COc1ccc(CN(C(=O)c2cc(-c3ccc(C)cc3)on2)C2CCN(C)CC2)cc1	Tg IFNy HTS -76
Cc1ccc2[nH]c3c(=O)n(CCc4cnc[nH]4)cnc3c2c1	none
COc1ccc(C)cc1NC(=O)N1CCCC2(C1)Nc1cccnc1NC2=NC1CCCC1 (centres undefined)	none
COc1ccc(Cl)cc1NC(=O)Nc1cc(C)nc2ccccc12	Tg IFNy HTS -86
COCCN(C)C(=O)c1ncn2c(C3CCN(S(C)(=O)=O)CC3)ccnc12	none
O=C(COc1ccc(Cl)cc1)N1CCC2(CC1)Nc1ccc(Cl)cc1-n1cccc12	none
CC(C)CN1C(=O)CCc2cc(NS(=O)(=O)c3ccc(Cl)cc3)ccc21	Tg IFNy HTS -80
CC(CCNC(=O)C(C)n1c2ccccc2c2cnn(C)c(=O)c21)N1CCCC1 (centres undefined)	none
Fc1ccc(NC(=S)Nc2ccccc2Cl)cc1	none
Cc1ccc(NC(=O)CN2C(=O)CCc3cc(S(=O)(=O)N4CCCCC4C)ccc32)cc1C (centres undefined)	Tg IFNy HTS -83.5
COc1ccc(S(=O)(=O)Nc2ccc3c(c2)C(=O)N([C@@H](C)CO)C[C@H](C)[C@@H](CN(C)S(=O)(=O)c2ccc(Cl)cc2)OCCCC[C@@H](C)O3)cc1	Tg IFNy HTS -113
CCO[C@H]1CN(S(=O)(=O)c2cccnc2)[C@H]2CCCO[C@@H]12	none
CN1CCN(Cc2ccccc2Oc2ncccc2C(F)(F)F)CC1	none
O=C(Cc1cccc(F)c1)N1CCn2cc(Cn3cncn3)nc2C1	none
O=C(CSCc1ccccc1Cl)NCc1cc(C2CC2)n[nH]1	none
COc1ccc(-c2cc(C3CNC3)nc(C)n2)cc1	Tg IFNy HTS -77
CCN(CC)CCNC(=O)c1ccc(N)cc1	none
Cc1ccc(-c2nc(Cn3nnc(C(=O)NCCc4ccc(Cl)cc4)c3C)c(C)o2)cc1	none
O=C(Nc1ccccc1)c1cccc2ccccc12	none
Cc1cccc(NC(=O)CN2C(=O)CCc3cc(S(=O)(=O)N4CCC(C)CC4)ccc32)c1	none
CCN(CCN(C)C)C(=O)c1cnc(-c2noc3cc(NCC4CC4)ccc23)s1	none
CC(=O)Nc1ccc(NC(=O)CN2C(=O)CCc3cc(S(=O)(=O)N4CCCCC4C)ccc32)cc1 (centres undefined)	none
Cc1cccc2nc(C(=O)N3CCC(O)(CN(C)C)C3)cn12 (centres undefined)	none
COCC1(C(=O)NCc2cnc(C)cn2)CCC1	none
CCn1cc(-c2cc(=O)n3[nH]c(-c4ccccc4)c(C)c3n2)c(C)n1	none
Cc1ccc(N2CCCC2=O)cc1S(=O)(=O)Nc1ccc(N2CCCC2=O)cc1	Tg IFNy HTS -90.5
O=C1NC2(C=Cc3c(ccc4ccccc34)O2)Oc2ccccc21 (centres undefined)	Tg IFNy HTS -107
NCc1n[nH]c(=O)n1CCc1ccc(F)cc1	none
CN1C(=O)C2(CCOCC2)c2cc(NC(=O)c3ccsc3)ccc21	none
Cc1cc(NC(=O)c2nnn(Cc3nc(-c4cccc(Cl)c4)oc3C)c2C)ccc1Br	none
CCOc1ccc2c(c1)C(c1ccc(F)cc1)=NNC(c1ccc(Cl)cc1)=N2	none
COc1cccc(NC(=O)Nc2ccc(-c3nc(-c4ccc(C)cc4C)co3)cc2)c1	none
O=C(c1ccn[nH]1)N1CC[C@H]2CN(Cc3ccc(Cl)cc3)S(=O)(=O)[C@@H]2CC1	Tg IFNy HTS -73
COc1ccc(S(=O)(=O)Nc2ccc3c(c2)C(=O)N([C@H](C)CO)C[C@H](C)[C@@H](CN(C)S(=O)(=O)c2ccc(Cl)cc2)OCCCC[C@@H](C)O3)cc1	none
